Test results: PubChem BioAssay
Calls of active or inactive are those of the source. Unless noted, how the calls were made is not given here.

Key:
[1] = test system: Wnt5a (protein binding on small-molecule microarray); test: small molecules binding Wnt5a protein – biophysical, small-molecule microarray, 635/667 nm fluorescence, primary screen (AID 1142); settings: 635 nm fluorescence, higher = more signal;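 further: fluorescence read at 667 nm with signal to noise per printed feature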
[2] = ATP-based viability of Huh7 replicon cells – cell-based, CellTiter-Glo luminescence, basal, 48 h, cytotoxicity control for HCV replication inhibitor project, primary screen (AID 1143); settings: higher = more signal, called active from +8 up or from −8 down;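 further: Huh7 hepatoma cells carrying a hepatitis C replication reporter with no stimulus; test concentration not given here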
[3] = Pseudomonas biofilm growth suppression – PAO1 strain, BacTiter-Glo luminescence, LB-PBS, primary screen (AID 1144); settings: P. aeruginosa PAO1 biofilm, 12 h, higher = more signal
[4] = basal CRE-LacZ reporter activity in PC12 – cell-based, unstimulated, primary screen (AID 1145); settings: no forskolin, luminescence, 4.5 h, higher = more signal, called active from +8 up or from −8 down
[5] = forskolin-driven CRE-LacZ activity in PC12 – cell-based, CRE-LacZ reporter, forskolin-stimulated, primary screen (AID 1146); settings: luminescence, 4.5 h, higher = more signal, called active from +8 up or from −8 down;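 further: PC12 cells with 6xCRE LacZ reporter stimulated by forskolin 10 µM; beta-galactosidase reporter signal reflecting CREB driven transcription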
[6] = biological target: Streptavidin (Streptomyces avidinii) (UniProt P22629); test: compounds binding control protein streptavidin – biophysical, small-molecule microarray, 635/667 nm fluorescence, artefact control for SMM compound annotation, primary screen (AID 1147); settings: higher = more signal;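 further: signal reflects streptavidin binding to arrayed compounds as a control protein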
Streptavidin (Streptomyces avidinii), sequence (P22629 whole entry, looked up): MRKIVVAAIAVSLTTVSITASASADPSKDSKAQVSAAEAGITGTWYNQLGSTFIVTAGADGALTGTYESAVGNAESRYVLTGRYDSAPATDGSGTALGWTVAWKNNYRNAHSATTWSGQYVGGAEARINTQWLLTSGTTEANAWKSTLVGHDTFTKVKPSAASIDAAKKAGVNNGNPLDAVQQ

[7] = probe aInhba binding on compound microarray – biochemical, small-molecule microarray, 635/667 nm fluorescence, primary screen (AID 1148); settings: higher = more signal;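 further: score merges 667nm spot fluorescence with signal-to-noise for antibody binding to printed compounds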
Torsin-1A (Homo sapiens) [8] = biological target: Torsin-1A (Homo sapiens) (UniProt O14656); test: TOR1A wild-type binding on microarray – cell lysate, small-molecule microarray, lysate, 635/667 nm, primary screen (AID 1149); settings: COS7 hTOR1A-WT lysate, 635 nm fluorescence, higher = more signal
Torsin-1A (Homo sapiens), sequence (O14656 whole entry, looked up): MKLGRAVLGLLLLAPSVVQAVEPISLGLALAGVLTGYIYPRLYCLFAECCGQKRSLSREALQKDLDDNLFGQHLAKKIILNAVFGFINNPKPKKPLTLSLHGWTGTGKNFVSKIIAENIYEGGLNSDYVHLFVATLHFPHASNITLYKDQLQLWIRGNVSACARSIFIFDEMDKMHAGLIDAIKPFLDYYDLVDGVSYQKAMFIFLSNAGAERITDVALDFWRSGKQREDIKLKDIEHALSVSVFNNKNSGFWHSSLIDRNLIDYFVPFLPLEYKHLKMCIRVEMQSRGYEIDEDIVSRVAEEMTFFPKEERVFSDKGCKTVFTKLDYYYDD

Torsin-1A (Homo sapiens) [9] = biological target: Torsin-1A (Homo sapiens) (UniProt O14656); test: torsin A mutant lysate binding on microarrays – cell lysate, small-molecule microarray, COS7 lysate, 635/667 nm fluorescence, primary screen (AID 1150); settings: COS7 hTOR1A mutant lysate, 635 nm fluorescence, higher = more signal;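 further: score pools 667 nm emission and signal to noise measuring lysate protein binding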
[10] = test system: Sonic hedgehog protein (Shh); test: Sonic hedgehog microarray binding compounds – biochemical, small-molecule microarray, 635/667 nm fluorescence, primary screen (AID 1151); settings: 635 nm fluorescence, higher = more signal;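 further: Shh protein binding to compounds spotted on small-molecule microarray slides; score combines spot fluorescence intensity with signal-to-noise across triplicate slides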
[11] = optical density shifts of acrAB sulA E. coli – strain DRC41, OD650, 48 h, E. coli filamentation inducer project, primary screen (AID 1152); settings: higher = more signal, called active from +8 up or from −8 down;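 further: E. coli MC1000 strain DRC41 lacking acrAB efflux pump and sulA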
[12] = probe aLefty1 binding on compound microarray – biochemical, small-molecule microarray, 635/667 nm fluorescence, primary screen (AID 1153); settings: higher = more signal;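 further: score merges spot fluorescence with signal-to-noise ratio from the scanned slide images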
[13] = plasmodial surface anion channel blockers, osmotic lysis – cell-based, P. falciparum Indochina, OD700, 1 h, primary screen (AID 1154); settings: P. falciparum Indochina infected RBC osmotic lysis, higher = more signal, called active from +8 up or from −8 down
[14] = plasmodial surface anion channel blockers, osmotic lysis – cell-based, P. falciparum Indochina, OD700, 2 h, primary screen (AID 1155);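 further: lysis reports solute entry through the parasite surface anion channel PSAC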; settings: P. falciparum Indochina infected erythrocytes, higher = more signal, called active from +8 up or from −8 down
[15] = changes in parasitized red cell lysis, either direction – P. falciparum Indochina, OD700, 3 h, PSAC antagonist project, primary screen (AID 1156); settings: P. falciparum-infected erythrocytes, osmotic lysis, higher = more signal, called active from +8 up or from −8 down
[16] = plasmodial surface anion channel blockers, osmotic lysis – cell-based, P. falciparum Indochina, OD700, 18 h, primary screen (AID 1157); settings: P. falciparum Indochina infected erythrocytes, osmotic lysis OD700, 18 h; higher = more signal, called active from +8 up or from −8 down
[17] = S6 kinase pathway phospho-S6 level changes – cell-based, A549, cytoblot, luminescence, serum-stimulated, primary screen (AID 1158); settings: 5 h, higher = more signal;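 further: serum-stimulated A549 lung adenocarcinoma cells; signal is phosphorylated S6 detected by cytoblot immunostaining with HRP secondary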
[18] = biological target: NADPH oxidase 2 (Homo sapiens) (UniProt P04839); test: compounds shifting NOX2 Amplex Red fluorescence – cell-based, HEK293-NOX2, PMA-stimulated, NOX inhibitor project, primary screen (AID 1159); settings: 45 min, higher = more signal, called active from +8 up or from −8 down; further: test concentration not given here
NADPH oxidase 2 (Homo sapiens), sequence (P04839 whole entry, looked up): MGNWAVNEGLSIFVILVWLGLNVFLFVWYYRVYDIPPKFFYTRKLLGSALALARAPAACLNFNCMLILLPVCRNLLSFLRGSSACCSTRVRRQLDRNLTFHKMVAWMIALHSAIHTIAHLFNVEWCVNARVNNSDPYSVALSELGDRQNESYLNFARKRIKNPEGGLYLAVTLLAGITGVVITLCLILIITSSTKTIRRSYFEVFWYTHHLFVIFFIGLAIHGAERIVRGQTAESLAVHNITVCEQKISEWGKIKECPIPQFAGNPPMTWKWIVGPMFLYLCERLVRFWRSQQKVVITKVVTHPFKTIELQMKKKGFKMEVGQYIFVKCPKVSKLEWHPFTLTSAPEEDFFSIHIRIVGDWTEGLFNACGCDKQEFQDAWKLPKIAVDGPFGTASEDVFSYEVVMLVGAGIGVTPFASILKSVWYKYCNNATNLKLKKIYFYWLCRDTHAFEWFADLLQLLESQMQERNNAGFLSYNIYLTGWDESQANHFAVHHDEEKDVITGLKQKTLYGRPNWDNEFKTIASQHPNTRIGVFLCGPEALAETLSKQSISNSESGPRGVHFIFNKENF

[19] = biological target: NADPH oxidase 4 (Homo sapiens) (UniProt Q9NPH5); test: compounds shifting NOX4 Amplex Red fluorescence – cell-based, HEK293-NOX4, tetracycline-induced, NOX inhibitor project, primary screen (AID 1160); settings: HEK293-NOX4, Amplex Red H2O2 fluorescence, 45 min; higher = more signal, called active from +8 up or from −8 down
NADPH oxidase 4 (Homo sapiens), sequence (Q9NPH5 whole entry, looked up): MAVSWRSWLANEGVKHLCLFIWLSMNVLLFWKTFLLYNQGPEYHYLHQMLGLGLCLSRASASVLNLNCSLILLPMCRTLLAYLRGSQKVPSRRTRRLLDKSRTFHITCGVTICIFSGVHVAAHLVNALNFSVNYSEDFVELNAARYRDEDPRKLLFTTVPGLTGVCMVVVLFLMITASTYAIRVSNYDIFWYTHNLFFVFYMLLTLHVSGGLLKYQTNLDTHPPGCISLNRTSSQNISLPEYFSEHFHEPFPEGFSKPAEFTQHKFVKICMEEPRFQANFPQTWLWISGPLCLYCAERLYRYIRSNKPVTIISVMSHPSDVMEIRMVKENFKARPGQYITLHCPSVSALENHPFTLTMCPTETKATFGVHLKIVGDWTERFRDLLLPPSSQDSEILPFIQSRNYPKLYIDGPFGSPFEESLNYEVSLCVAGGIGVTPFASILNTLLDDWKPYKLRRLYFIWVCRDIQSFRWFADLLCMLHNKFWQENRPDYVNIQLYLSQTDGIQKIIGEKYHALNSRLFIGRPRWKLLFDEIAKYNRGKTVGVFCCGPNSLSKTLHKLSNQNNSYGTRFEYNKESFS

[20] = biological target: NADPH oxidase 5 (Homo sapiens) (UniProt Q96PH1); test: compounds shifting NOX5 Amplex Red fluorescence – cell-based, HEK293-NOX5, NOX inhibitor project, primary screen (AID 1161); settings: HEK293-NOX5, ionomycin, 45 min, higher = more signal
NADPH oxidase 5 (Homo sapiens), sequence (Q96PH1 whole entry, looked up): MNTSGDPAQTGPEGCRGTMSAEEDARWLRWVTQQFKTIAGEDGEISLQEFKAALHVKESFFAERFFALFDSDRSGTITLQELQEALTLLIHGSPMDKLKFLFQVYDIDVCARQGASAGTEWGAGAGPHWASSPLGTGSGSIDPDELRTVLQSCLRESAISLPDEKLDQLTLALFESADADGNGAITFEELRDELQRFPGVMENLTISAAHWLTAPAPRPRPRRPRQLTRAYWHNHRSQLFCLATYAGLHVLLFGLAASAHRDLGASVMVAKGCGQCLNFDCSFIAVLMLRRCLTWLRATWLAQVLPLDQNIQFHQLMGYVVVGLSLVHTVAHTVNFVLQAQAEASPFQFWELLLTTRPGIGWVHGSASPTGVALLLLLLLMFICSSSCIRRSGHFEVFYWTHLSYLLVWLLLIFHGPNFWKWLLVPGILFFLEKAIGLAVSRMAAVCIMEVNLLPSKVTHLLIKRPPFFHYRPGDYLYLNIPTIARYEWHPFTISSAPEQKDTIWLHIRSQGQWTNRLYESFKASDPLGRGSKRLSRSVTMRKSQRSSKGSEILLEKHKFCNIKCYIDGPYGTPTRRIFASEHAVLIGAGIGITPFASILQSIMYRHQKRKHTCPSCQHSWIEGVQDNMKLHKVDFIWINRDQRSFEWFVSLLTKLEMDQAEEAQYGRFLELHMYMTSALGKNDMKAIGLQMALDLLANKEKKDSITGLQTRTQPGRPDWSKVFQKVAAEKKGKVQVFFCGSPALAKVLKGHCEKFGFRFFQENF

SMILES | composite z-score [1] | z-score [2] | z-score [3] | z-score [4] | z-score [5] | composite z-score [6] | composite z-score [7] | composite z-score (Torsin-1A (Homo sapiens) [8]) | composite z-score (Torsin-1A (Homo sapiens) [9]) | composite z-score [10] | z-score [11] | composite z-score [12] | z-score [13] | z-score [14] | z-score [15] | z-score [16] | z-score [17] | z-score [18] | z-score [19] | z-score [20]
C=C1C2CC3C(=C4C(CO[C@@H]4[C@H]4CCCN4S(=O)(=O)c4ccccc4[N+](=O)[O-])C4C(=O)N(C)C(=O)C34)CC2C(=O)N1C (stereo not given in full) | -0.0541 | 0.985 (inactive) | 0.283 (inactive) | 3.21 (inactive) | 0.769 (inactive) | -0.207 | -0.101 | 0.942 | 0.107 | 0.832 | -0.523 (inactive) | -0.147 | 4.07 (inactive) | 0.0975 (inactive) | -0.513 (inactive) | -0.0387 (inactive) | 0.0973 | 0.228 (inactive) | 0.569 (inactive) | 0.751
CC=CC(O)C1C=CC2C(=O)N(C)C(=O)C2N1Nc1ccc([N+](=O)[O-])cc1[N+](=O)[O-] (stereo not given) | -0.449 | 1.01 (inactive) | -0.658 (inactive) | -0.136 (inactive) | 0.71 (inactive) | -0.118 | -0.128 | 0.316 | -0.297 | -0.144 | -1.33 (inactive) | -0.094 | 1.67 (inactive) | 0.917 (inactive) | 0.566 (inactive) | 1.1 (inactive) | -0.711 | -0.379 (inactive) | -1.05 (inactive) | -1.09
CN1C(=O)C2C=CC(C(O)c3c(F)cccc3Cl)N(Nc3ccccc3)C2C1=O (stereo not given) | 0.438 | 1.01 (inactive) | 0.402 (inactive) | 0.433 (inactive) | 0.928 (inactive) | 1.53 | 0.0374 | -0.353 | -0.562 | -0.206 | -1.32 (inactive) | 0.277 | 0.32 (inactive) | 0.733 (inactive) | -0.108 (inactive) | 1.12 (inactive) | -0.809 | -2.08 (inactive) | -4.96 (inactive) | -2.51
CCOC(=O)C[C@H]1[C@H](OC(=O)Cc2ccc3c(c2)OCO3)[C@@H](NC(=O)Cc2ccc(OC)cc2)c2cc(OCCCO)ccc2N1C(=O)c1ccccc1 | 0.194 | -0.0801 (inactive) | -0.112 (inactive) | 0.222 (inactive) | -0.377 (inactive) | 0.421 | -0.103 | -0.334 | 0.426 | 0.528 | 1.53 (inactive) | 0.0903 | 1.8 (inactive) | 0.263 (inactive) | -0.729 (inactive) | -0.33 (inactive) | -0.295 | -1.25 (inactive) | 0.689 (inactive) | 0.267
CN(C)CCCNC(=O)[C@@]1(c2ccc([N+](=O)[O-])cc2)CC(=O)N(CC23CC4CC(CC(C4)C2)C3)[C@@H]1c1ccc(CO)cc1 | 0.461 | -5.82 (inactive) | -0.262 (inactive) | -0.295 (inactive) | -0.741 (inactive) | 2.03 | 0.641 | -0.183 | 0.0626 | 0.989 | -3.6 (inactive) | 0.885 | 0.924 (inactive) | -0.365 (inactive) | -0.788 (inactive) | -0.798 (inactive) | -2.28 | -8.3 (active) | -2.09 (inactive) | 0.357
CN1C(=O)C2C(C1=O)C1C=C(c3ccc(CO)cc3)C2C(c2cccs2)N1Cc1cccc(OC(F)(F)F)c1 (stereo not given) | 0.314 | -3.4 (inactive) | -0.656 (inactive) | -0.336 (inactive) | -1.55 (inactive) | 0.474 | 0.0689 | 1.13 | -0.0742 | 0.834 | -0.652 (inactive) | 0.0999 | 17.4 (active) | 3.33 (inactive) | 1.81 (inactive) | 1.43 (inactive) | 0.624 | -2.71 (inactive) | -1.35 (inactive) | -2.6
C=CCN1Cc2ccccc2C[C@@]2(N=C(c3ccc(OCCCO)cc3)O[C@H]2c2ccccc2)C1=O | 0.762 | -5.03 (inactive) | -0.8 (inactive) | -0.23 (inactive) | -1.51 (inactive) | 0.0967 | 0.0471 | 0.233 | 0.983 | 1.05 | 0.404 (inactive) | 0.57 | 28.1 (active) | 23.6 (active) | 2.55 (inactive) | 5.74 (inactive) | 0.624 | -5.76 (inactive) | -0.323 (inactive) | -3.72
NC(=O)NCC#Cc1ccc2c(c1)[C@]1(C(=O)N2)[C@H](C(=O)O)[C@H]2C(=O)O[C@H](c3ccccc3)[C@H](c3ccccc3)N2[C@@H]1c1ccccc1OCCO | 0.697 | -1.95 (inactive) | -1.26 (inactive) | 0.0384 (inactive) | 0.143 (inactive) | 1.1 | 0.374 | 0.712 | 0.651 | 1.41 | 3.32 (inactive) | 0.73 | -1.21 (inactive) | -1.81 (inactive) | -3.99 (inactive) | -2.67 (inactive) | 2.78 | 2.1 (inactive) | 0.786 (inactive) | -0.188
C=CC[C@@]1(C(=O)N2CCCCC2)N=C(c2ccc(OCCCO)cc2)O[C@@H]1c1ccccc1 | 0.18 | -3.63 (inactive) | 0.222 (inactive) | 1.5 (inactive) | -0.134 (inactive) | 0.0319 | 0.411 | 0.521 | 1.22 | -0.229 | 0.659 (inactive) | 0.683 | 26.1 (active) | 11.4 (active) | 2.02 (inactive) | 1.97 (inactive) | -0.499 | -0.432 (inactive) | 0.174 (inactive) | -1.66
